Source: PubChem
PI5P4K alpha inh = qHTS for Inhibitors of phosphatidylinositol 5-phosphate 4-kinase (PI5P4K); PI5P4Kalpha enzyme, ADP-Glo luminescence, 60 min; hits give low values; max response, %; actives 1.2% (n = 330,000); AID 652105, 2013; Phosphatidylinositol 5-phosphate 4-kinase type-2 alpha (Homo sapiens), P48426; active means max response of -50% or lower; inconclusive means between -30% and -50%; inactive means -30% or higher; further: value at the top dose of about 77 µM; on the % scale 0 is the no-effect control and ±100 the full control effect
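Single end-point luminescence (ADP-Glo) quantified ADP from PI5P4Kalpha turnover; ATP 5 microM final, 1 h at RT, 0.1% CHAPS and 0.28 mM EGTA in HEPES pH 7.4.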
PLK1 PBD block = qHTS for Inhibitors of PLK1-PDB (polo-like kinase 1 - polo-box domain): Primary Screen | Plk1 PBD binding of FITC phosphopeptide, fluorescence polarization | actives 2.8% (n = 360,000) | Serine/threonine-protein kinase PLK1 (Homo sapiens), P53350 | Potency, µM, for inactives: max response, negative = inhibition, usual class: inhibitors; further: potency means the concentration at half of the fitted maximal effect; series mostly up to about 57 µM; on the % scale 0 is the no-effect control and ±100 the full control effect; nearly all actives have a fitted effect of over 65% in size
BAZ2B block = qHTS Assay for Inhibitors of BAZ2B | Bromodomain adjacent to zinc finger domain protein 2B (Homo sapiens), Q9UIF8 | AlphaScreen BAZ2B-H3K14Ac peptide displacement | Potency, µM (titrated, usually from 114 µM), for inactives: top-dose activity change, negative = inhibition, usual class: inhibitors | actives 4.4% (n = 360,000) | AID 504333, 2011; further: potency means the concentration at half of the fitted maximal effect; on the % scale 0 is the no-effect control and ±100 the full control effect; nearly all actives have a fitted effect of over 60% in size
Target sequence (Q9UIF8 whole entry, looked up, the tested form may be a part): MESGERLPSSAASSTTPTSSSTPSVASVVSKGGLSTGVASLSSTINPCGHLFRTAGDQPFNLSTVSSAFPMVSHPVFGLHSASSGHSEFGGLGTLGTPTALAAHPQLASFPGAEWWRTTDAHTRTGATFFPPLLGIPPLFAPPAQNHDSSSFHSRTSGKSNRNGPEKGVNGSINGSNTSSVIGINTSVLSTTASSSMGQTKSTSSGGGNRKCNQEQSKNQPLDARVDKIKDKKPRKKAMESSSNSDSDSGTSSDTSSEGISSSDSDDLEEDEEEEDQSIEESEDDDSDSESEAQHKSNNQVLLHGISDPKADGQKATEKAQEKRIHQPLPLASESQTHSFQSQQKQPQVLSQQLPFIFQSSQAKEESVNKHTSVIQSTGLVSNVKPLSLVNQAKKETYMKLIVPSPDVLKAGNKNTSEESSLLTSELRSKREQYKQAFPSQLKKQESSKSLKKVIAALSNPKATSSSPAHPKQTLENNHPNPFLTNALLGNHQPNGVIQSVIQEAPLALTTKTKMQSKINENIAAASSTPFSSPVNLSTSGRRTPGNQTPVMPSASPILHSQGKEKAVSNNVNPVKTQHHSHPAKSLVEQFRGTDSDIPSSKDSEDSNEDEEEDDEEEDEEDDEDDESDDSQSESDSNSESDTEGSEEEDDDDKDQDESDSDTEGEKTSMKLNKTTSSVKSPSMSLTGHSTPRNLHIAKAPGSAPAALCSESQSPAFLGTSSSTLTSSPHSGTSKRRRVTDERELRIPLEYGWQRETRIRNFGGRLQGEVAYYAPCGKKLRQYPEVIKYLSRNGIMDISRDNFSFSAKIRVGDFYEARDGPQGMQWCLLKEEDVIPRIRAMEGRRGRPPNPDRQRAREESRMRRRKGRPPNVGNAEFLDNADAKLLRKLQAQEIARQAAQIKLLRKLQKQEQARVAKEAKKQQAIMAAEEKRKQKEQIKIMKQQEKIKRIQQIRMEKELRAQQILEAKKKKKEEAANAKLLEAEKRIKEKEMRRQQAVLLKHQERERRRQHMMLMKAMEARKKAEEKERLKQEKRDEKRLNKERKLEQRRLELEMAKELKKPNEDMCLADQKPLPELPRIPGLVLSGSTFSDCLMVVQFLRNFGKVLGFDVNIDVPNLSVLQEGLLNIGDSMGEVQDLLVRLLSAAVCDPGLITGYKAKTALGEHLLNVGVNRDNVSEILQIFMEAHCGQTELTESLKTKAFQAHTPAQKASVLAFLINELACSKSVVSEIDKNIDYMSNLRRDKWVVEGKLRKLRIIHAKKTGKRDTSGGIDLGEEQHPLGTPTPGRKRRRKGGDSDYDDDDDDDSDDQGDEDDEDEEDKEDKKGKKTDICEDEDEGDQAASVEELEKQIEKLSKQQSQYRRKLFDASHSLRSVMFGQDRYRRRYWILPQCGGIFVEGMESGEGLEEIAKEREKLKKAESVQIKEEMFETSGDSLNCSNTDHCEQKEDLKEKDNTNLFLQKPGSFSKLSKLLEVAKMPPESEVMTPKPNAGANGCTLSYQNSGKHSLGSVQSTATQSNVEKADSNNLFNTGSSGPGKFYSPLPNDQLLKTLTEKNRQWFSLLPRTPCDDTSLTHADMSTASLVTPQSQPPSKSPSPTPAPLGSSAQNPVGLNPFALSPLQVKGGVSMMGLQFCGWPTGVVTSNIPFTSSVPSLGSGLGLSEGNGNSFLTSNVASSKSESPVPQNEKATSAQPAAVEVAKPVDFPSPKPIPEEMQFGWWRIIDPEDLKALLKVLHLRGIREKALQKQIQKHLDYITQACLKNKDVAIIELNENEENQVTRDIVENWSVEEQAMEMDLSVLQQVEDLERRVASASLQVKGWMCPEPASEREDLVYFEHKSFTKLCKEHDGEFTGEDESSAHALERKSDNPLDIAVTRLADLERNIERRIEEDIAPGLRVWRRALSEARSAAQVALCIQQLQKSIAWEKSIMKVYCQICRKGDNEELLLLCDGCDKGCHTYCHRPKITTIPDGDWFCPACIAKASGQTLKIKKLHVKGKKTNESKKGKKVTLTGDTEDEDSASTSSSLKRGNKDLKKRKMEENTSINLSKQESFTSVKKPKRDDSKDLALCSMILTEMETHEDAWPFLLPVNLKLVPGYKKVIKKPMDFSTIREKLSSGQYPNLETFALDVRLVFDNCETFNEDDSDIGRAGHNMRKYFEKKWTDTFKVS
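Protein-peptide AlphaScreen: BAZ2B 50 nM, b-H3K14Ac 50 nM, 1x PBS pH 7.4 + 0.01% Tween-20. Preincubation 30 min RT; cpd 30 min RT (top 110 uM); beads 20 min RT, light-protected.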
G9a block = qHTS Assay for Inhibitors of Histone Lysine Methyltransferase G9a | Histone-lysine N-methyltransferase EHMT2 (Homo sapiens), Q96KQ7 | G9a H3K9 monomethylation, AlphaScreen, 2 h | Potency, µM (series often up to 102 µM), inactives show at the top dose activity, negative = inhibition, hits mostly inhibitors | actives 8.8% (n = 350,000) | AID 504332, 2011; further: potency means the concentration at half of the fitted maximal effect; on the % scale 0 is the no-effect control and ±100 the full control effect; nearly all actives have a fitted effect of over 75% in size
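AlphaScreen detection with an anti-monomethyl H3K9 antibody quantified product after a 2 h room-temperature reaction containing 500 nM biotinylated H3K9 peptide, 20 µM SAM and 20 nM enzyme, which had been preincubated 15 min with compound.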
JMJD2A Tudor inh = qHTS Assay for Inhibitors of JMJD2A-Tudor Domain; AID 504339, 2011; Potency, µM (series often up to 114 µM), for the others: at the top dose activity change, negative = inhibition, hits mostly inhibitors; Lysine-specific demethylase 4A (Homo sapiens), O75164; actives 4.4% (n = 390,000); AlphaScreen JMJD2A-Tudor / H3K4me3 peptide binding; further: potency means the concentration at half of the fitted maximal effect; on the % scale 0 is the no-effect control and ±100 the full control effect; nearly all actives have a fitted effect of over 50% in size
HP1b chromo inh = HTS for Inhibitors of HP1-beta Chromodomain Interactions with Methylated Histone Tails. AlphaScreen HP1-beta / biotin-H3K9me3 peptide binding. Potency, µM (titrated, usually from 114 µM), for the others: at the top dose activity change, negative = inhibition, usual class: inhibitors. actives 0.56% (n = 390,000); further: potency means the concentration at half of the fitted maximal effect; nearly all actives have a fitted effect of over 70% in size
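Compound inhibition of the preformed complex between 50 nM HP1-beta and 50 nM biotinylated H3K9me3 peptide was read by AlphaScreen. Buffer was PBS pH 7.4 with 0.01% Tween-20. Incubations ran 30 min at room temperature, with 10 ug/mL donor/acceptor beads.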
Starred values were filed as active, the others as inactive; ? = inconclusive; · = not tested or not shown; [ ] = dose if it differs, or a comment. Rows were chosen to be rich in hits. Some 12% of all compounds tested hit in one or more screens of this group. Unless noted, the call rests on the fitted dose curve; in most records, active means well fitted curve in the direction sought with a large enough effect; inconclusive means small, poorly fitted or top-dose-only effect, or another doubt; inactive means no such curve, though single readings can be large; an effect the other way counts as inactive or inconclusive.

SMILES | PI5P4K alpha inh | PLK1 PBD block | BAZ2B block | G9a block | JMJD2A Tudor inh | HP1b chromo inh
CCOCCCNC(=O)C(c1ccc(Cl)cc1)N(Cc1ccc2c(c1)OCO2)C(=O)c1ccc(NC(C)=O)cc1 (stereo not drawn) | · | · | -12.0% | -12.0%[59 µM] | -7.2% | 37.3%
COc1ccccc1NS(=O)(=O)c1ccc2c(c1)NC(=O)C(C)S2 (stereo not drawn) | -11.6 | 26.7µM* | -37.1% | · | -27.4% | -7.2%
CCOc1ccc(N=c2cc(-c3ccc(OC)cc3)oc3ccccc23)cc1 | 9.6 | -0.5% | 12.6µM* | 25.1µM* | 15.8µM* | 25.1µM*
C[C@H](CO)N1C[C@H](C)[C@@H](CN(C)S(=O)(=O)c2ccc(F)cc2)Oc2ccc(NS(=O)(=O)c3ccccc3)cc2C1=O | 2.3 | -13.0% | · | · | -1.4% | 79.7%
COc1cc(CN2CCCC(N3CCN(c4ccccc4C)CC3)C2)ccc1O (stereo not drawn) | 5.0 | 0.6% | -27.0% | -40.6% | -20.7% | 32.8%
Cc1ccc(NC(=O)COc2coc(CN3CCc4ccccc43)cc2=O)cc1Cl | -17.5 | -16.4% | 50.1µM* | -26.0% | 44.7µM* | -34.6%
O=C(N=Nc1c(O)[nH]c2ccc(Br)cc12)c1ccccc1-n1cccc1 | · | 0.6% | 31.6µM* | 25.1µM* | 15.8µM* | ?
CC(=O)C1CCC2C3CC=C4CC(O)CC[C@@]4(C)C3CC[C@]12C (stereo partly drawn) | · | · | · | -9.9%[2.33 µM] | · | ·
CCOc1cc(/C=C2/C(=N)N3OC(C)=CC3=NC2=O)ccc1OC(=O)c1ccco1 | -22.2 | -15.6% | -12.8% | -21.3% | -5.5% | 56.2%
C(=NN1CCCCCC1)c1ccc2c(c1)OCO2 | 1.5 | 1.6% | · | · | 50.1µM* | ?
CCc1nn2c(=O)cc(COc3cccc(NC(=O)c4ccco4)c3)nc2s1 | ? | 26.7µM* | ? | · | 25.1µM* | 12.8%
CCc1ccc(-n2nc(C)c3c(C(=O)Nc4cccc(C(F)(F)F)c4)cc(C)nc32)cc1 | · | · | 32.2%[57.1 µM] | 32.4%[59 µM] | 30.4% | 98.8%
Fc1ccc(C(NCCc2ccccc2)c2nnc(-c3ccccc3Cl)o2)cc1 (stereo not drawn) | · | · | 55.3% | 118.0%[59 µM] | 52.7% | 89.1%
CCOC(=O)C1CCN(C(=O)CCC(=O)NNc2nc3ccccc3c3nc(C)nn23)CC1 | -5.4 | 4.2% | -9.6% | 44.7µM* | -0.7% | 43.9%
c1cncc(-c2ccc3ncnc(NCc4ccc5c(c4)OCO5)c3c2)c1 | · | · | -29.7% | 0.0%[12.7 µM] | -33.1% | 25.9%
Cc1cccc(C)c1NC(=O)CC12CCCN1CCC2 | · | · | · | 1.5%[12.7 µM] | · | ·
CCOC(=O)c1cc(-c2ccc(OC)cc2)n[nH]1 | -6.1 | -7.3% | 0.7% | · | -7.0% | 36.0%
COc1ccccc1NC(=O)c1cc2cc3ccc(OC)c(Cl)c3nc2s1 | · | · | 79.4µM* | 28.2µM* | 56.2µM* | 5.4%[57 µM]
CC(c1ccccc1)C1C(C#N)=C(N)SC(N)=C1C#N (stereo not drawn) | ? | -27.2% | 11.5% | 15.8µM* | ? | 23.0%
CC1CCCC(NC(=O)COC(=O)COc2ccc(Cl)cc2)C1C (stereo not drawn) | 2.7 | -3.4% | 11.6% | 12.3% | -17.0% | 34.0%
CC1=CC(=O)N(c2cccc3c(N4C(=O)C=C(C)C4=O)cccc23)C1=O | -62.8* | -29.0% | · | · | -15.3% | 22.7%
NC(=O)C1CCN(C(=O)c2cc3c(s2)CCCC3)CC1 | -25.2 | -3.9% | 24.7% | -24.1% | -17.0% | 1.6%
O=C(NCc1ccc(Cl)cc1)c1ncn[nH]1 | -1.7 | 2.0% | 79.4µM* | -4.7% | -8.5% | 30.1%
Brc1ccccc1OCCCN1CCCCCC1 | 1.2 | 0.3% | ? | 56.2µM* | 1µM* | ?
Cn1nnnc1NC(=O)c1ccccc1Cl | 2.9 | -2.5% | 50.1µM* | 39.8µM* | ? | 37.0%
CCOc1ccc(-n2c(-c3ccccc3)nnc2-c2ccccc2)cc1 | -14.7 | 0.3% | 0.5% | 8.8% | 5.5% | 1.7%
